Experimental data reported in PubChem BioAssay.

What was measured:
[1] = test system: Human papillomavirus type 1a protein E7 (residues 44-93); assay: small molecules binding HPV E7 44-93 – biochemical, small-molecule microarray, residues 44-93, 635 nm fluorescence, primary screen (AID 1108); conditions: fluorescence 635 nm, higher = more signal;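 also: E7 fragment applied at 1 µg/mL in TBST for 1 h at 4 C; score combines spot fluorescence with its signal to noise ratio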
[2] = hepatitis C replication reporter changes, two-sided – Huh7 cells, luciferase reporter, HCV replication inhibitor project, primary screen (AID 1109); conditions: Huh7 HCV replicon luciferase reporter, 48 h; higher = more signal;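 also: huh7 hepatoma cells harbouring a luciferase neomycin HCV replicon reporter; luciferase luminescence as measure of HCV replicon replication; test concentration not given here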
[3] = target: Left-right determination factor 2 (Homo sapiens) (UniProt O00292); assay: small molecules binding LEFTY2 protein – biochemical, small-molecule microarray, 635 nm fluorescence scan, primary screen (AID 1110); conditions: higher = more signal
Sequence of Left-right determination factor 2 (Homo sapiens) (O00292 whole entry, looked up): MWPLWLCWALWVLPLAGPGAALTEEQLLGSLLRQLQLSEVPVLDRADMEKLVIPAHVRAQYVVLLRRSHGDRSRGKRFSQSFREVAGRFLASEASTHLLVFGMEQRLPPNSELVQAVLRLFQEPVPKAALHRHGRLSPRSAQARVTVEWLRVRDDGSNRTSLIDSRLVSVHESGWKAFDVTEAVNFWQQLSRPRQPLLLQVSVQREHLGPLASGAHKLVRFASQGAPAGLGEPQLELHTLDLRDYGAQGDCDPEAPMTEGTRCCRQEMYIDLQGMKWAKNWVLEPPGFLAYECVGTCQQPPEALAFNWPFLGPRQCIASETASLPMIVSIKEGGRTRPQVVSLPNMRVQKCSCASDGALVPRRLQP

[4] = target: Calmodulin-1 (Homo sapiens) (UniProt P0DP23); assay: small molecules binding calmodulin-1 with EGTA – biochemical, small-molecule microarray, Cy5-labelled CALM1, profiling panel (AID 1111); conditions: Cy5-CALM1 binding fluorescence, higher = more signal;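 also: labelled calmodulin applied in Tris saline Tween buffer holding calcium plus EGTA and DTT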
[5] = target: Calmodulin-1 (Homo sapiens) (UniProt P0DP23); assay: small molecules binding Ca-loaded calmodulin-1 – biochemical, small-molecule microarray, Cy5-labelled CALM1, plus calcium, artefact control for SMM control-protein annotation, profiling panel (AID 1112); conditions: Cy5-CALM1 binding fluorescence, higher = more signal;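 also: score merges spot fluorescence with signal to noise from triplicate slides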
[6] = probe aWnt5a binding to arrayed compounds – biochemical, biotinylated probe, 635/667 nm fluorescence, primary screen (AID 1113); conditions: small-molecule microarray, higher = more signal;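 also: score merges 667 nm fluorescence intensity with signal-to-noise per printed feature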
[7] = probe aShh binding to arrayed compounds – biochemical, biotinylated probe, 635/667 nm fluorescence, primary screen (AID 1114); conditions: small-molecule microarray, higher = more signal;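 also: probe is biotin-labelled aShh protein from a stem cell growth factor screen; measures binding of labelled protein to compounds printed on the slide; score merges feature fluorescence at 667 nm with signal-to-noise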
[8] = probe aNog binding to arrayed compounds – biochemical, biotinylated probe, 635/667 nm fluorescence, primary screen (AID 1115); conditions: small-molecule microarray, higher = more signal;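 also: probe is biotinylated aNog protein used at 0.15 µg/mL for 1 h at 4 C; z-score combines 667 nm fluorescence of each spot with its signal to noise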
[9] = target: Torsin-1A-interacting protein 1 (Homo sapiens) (UniProt Q5JTV8); assay: compound microarray binding of lysate hLAP1 – cell lysate, small-molecule microarray, COS7 lysate, 635/667 nm fluorescence, primary screen (AID 1116); conditions: 635 nm fluorescence, higher = more signal
Sequence of Torsin-1A-interacting protein 1 (Homo sapiens) (Q5JTV8 whole entry, looked up): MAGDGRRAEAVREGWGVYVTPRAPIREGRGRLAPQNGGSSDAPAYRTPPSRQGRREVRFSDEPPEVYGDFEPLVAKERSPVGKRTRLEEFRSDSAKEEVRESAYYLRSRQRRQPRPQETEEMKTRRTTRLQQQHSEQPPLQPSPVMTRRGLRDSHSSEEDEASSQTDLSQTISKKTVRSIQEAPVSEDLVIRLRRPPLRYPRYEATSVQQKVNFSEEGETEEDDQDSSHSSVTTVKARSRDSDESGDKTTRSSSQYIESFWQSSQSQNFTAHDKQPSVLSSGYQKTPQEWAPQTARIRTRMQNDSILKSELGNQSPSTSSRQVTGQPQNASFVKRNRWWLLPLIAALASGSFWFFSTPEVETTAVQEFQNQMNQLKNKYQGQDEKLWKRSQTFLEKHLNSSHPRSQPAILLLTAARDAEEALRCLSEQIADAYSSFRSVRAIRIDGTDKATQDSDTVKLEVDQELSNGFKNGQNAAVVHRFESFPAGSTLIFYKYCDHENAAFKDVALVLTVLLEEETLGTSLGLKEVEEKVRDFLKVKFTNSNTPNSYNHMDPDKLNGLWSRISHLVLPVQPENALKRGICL

[10] = target: Alpha-bungarotoxin (Bungarus multicinctus) (UniProt P60615); assay: compounds binding labelled alpha-BTX control protein – biochemical, small-molecule microarray, Alexa647 label, 635/667 nm fluorescence, artefact control for SMM control protein annotation, profiling panel (AID 1117); conditions: alpha-BTX-A647 binding fluorescence, higher = more signal
Sequence of Alpha-bungarotoxin (Bungarus multicinctus) (P60615 whole entry, looked up): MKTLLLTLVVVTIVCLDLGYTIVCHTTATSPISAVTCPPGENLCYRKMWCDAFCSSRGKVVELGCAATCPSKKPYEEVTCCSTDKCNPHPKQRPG

## COC(=O)C(C(=O)OC)C1CCCC(=O)C1 (stereo not given)
[1]
  composite z-score: 0.549
[2]
  z-score: 0.593
[3]
  composite z-score: 0.576
[4]
  composite z-score: -0.385
[5]
  composite z-score: -0.645
[6]
  composite z-score: -0.104
[7]
  composite z-score: -0.107
[8]
  composite z-score: -0.0446
[9]
  composite z-score: 0.526
[10]
  composite z-score: 0.0087

## C=CC[C@@H]1C=CC(ON=C(C)C)[C@@H](CO)O1 (stereo not given in full)
[1]
  composite z-score: -1.17
[2]
  z-score: 0.931
[3]
  composite z-score: 0.0335
[4]
  composite z-score: -0.253
[5]
  composite z-score: 0.0283
[6]
  composite z-score: -0.0701
[7]
  composite z-score: -0.2
[8]
  composite z-score: -0.303
[9]
  composite z-score: -0.275
[10]
  composite z-score: -0.139

## COC(=O)CC=C1c2ccccc2[C@H](OC)[C@H]1C
[1]
  composite z-score: -0.887
[2]
  z-score: -0.154
[3]
  composite z-score: 0.398
[4]
  composite z-score: -0.452
[5]
  composite z-score: -0.746
[6]
  composite z-score: -0.0981
[7]
  composite z-score: -0.138
[8]
  composite z-score: -0.172
[9]
  composite z-score: -0.035
[10]
  composite z-score: -0.545

## C[C@@H](c1ccccc1)N1C(=O)[C@H]2[C@H]3[C@H](O)[C@H](O)CC(=NOC[C@@H](O)COCc4ccco4)[C@H]3CC[C@H]2C1=O
[1]
  composite z-score: -0.788
[2]
  z-score: -0.978
[3]
  composite z-score: 0.858
[4]
  composite z-score: -0.858
[5]
  composite z-score: -1.65
[6]
  composite z-score: -0.196
[7]
  composite z-score: 0.0952
[8]
  composite z-score: -0.285
[9]
  composite z-score: -0.175
[10]
  composite z-score: -0.0662

## COC(=O)[C@H](CCSC)NC(=O)CC=C[C@@H](C)CO
[1]
  composite z-score: 0.264
[2]
  z-score: 0.748
[3]
  composite z-score: 1.58
[4]
  composite z-score: -1.12
[5]
  composite z-score: -2.32
[6]
  composite z-score: 0.149
[7]
  composite z-score: -0.0192
[8]
  composite z-score: -0.394
[9]
  composite z-score: 1.21
[10]
  composite z-score: -0.614

## CCN(CC)CC(O)CN1CCCCc2nc(C)c(C)cc21 (stereo not given)
[1]
  composite z-score: -0.0592
[2]
  z-score: 0.932
[3]
  composite z-score: 0.31
[4]
  composite z-score: -0.397
[5]
  composite z-score: -0.125
[6]
  composite z-score: -0.129
[7]
  composite z-score: -0.138
[8]
  composite z-score: -0.0137
[9]
  composite z-score: 0.579
[10]
  composite z-score: 0.695

## CC(C)CON=C1C[C@@H](O)[C@@H](O)[C@@H]2[C@@H]3C(=O)N([C@@H](C)c4ccccc4)C(=O)[C@@H]3CC[C@@H]12
[1]
  composite z-score: -0.0319
[2]
  z-score: -0.265
[3]
  composite z-score: 0.236
[4]
  composite z-score: -0.231
[5]
  composite z-score: -0.282
[6]
  composite z-score: -0.124
[7]
  composite z-score: -0.289
[8]
  composite z-score: -0.222
[9]
  composite z-score: 0.179
[10]
  composite z-score: 0.0887

## CC(CCC(=O)OC[C@H]1O[C@H](C#Cc2ccccc2)C=C[C@@H]1Oc1ccc(C)cc1)=NOC[C@@H](C)[C@H](OCc1ccccc1)C(C)C
[1]
  composite z-score: -1.89
[2]
  z-score: -0.982
[3]
  composite z-score: -0.502
[4]
  composite z-score: -1.24
[5]
  composite z-score: -0.336
[6]
  composite z-score: -0.0573
[7]
  composite z-score: -0.899
[8]
  composite z-score: -0.902
[9]
  composite z-score: -0.746
[10]
  composite z-score: -0.79

## Cc1ccc(C(C)C)n1C(=O)OC(C)(C)C
[1]
  composite z-score: 0.471
[2]
  z-score: 1.85
[3]
  composite z-score: 0.587
[4]
  composite z-score: -0.159
[5]
  composite z-score: -0.659
[6]
  composite z-score: -0.0704
[7]
  composite z-score: -0.13
[8]
  composite z-score: -0.255
[9]
  composite z-score: 0.241
[10]
  composite z-score: 0.0251

## CCN1C(=O)[C@H]2[C@H]3[C@H](O)[C@H](O)CC(=NO[C@@H]4O[C@H](COC(C)=O)[C@@H](OC(C)=O)[C@H](OC(C)=O)[C@H]4OC(C)=O)[C@@H]3CC[C@H]2C1=O
[1]
  composite z-score: 0.519
[2]
  z-score: -0.835
[3]
  composite z-score: 0.671
[4]
  composite z-score: -0.41
[5]
  composite z-score: -0.564
[6]
  composite z-score: 0.0151
[7]
  composite z-score: 0.126
[8]
  composite z-score: 0.166
[9]
  composite z-score: 0.256
[10]
  composite z-score: 0.721

## CON=C(C)CCC(=O)OC[C@H]1O[C@H](C#Cc2ccccc2)C=C[C@@H]1Oc1ccc(C)cc1
[1]
  composite z-score: 0.247
[2]
  z-score: -3.53
[3]
  composite z-score: 0.395
[4]
  composite z-score: -0.118
[5]
  composite z-score: -0.545
[6]
  composite z-score: -0.0924
[7]
  composite z-score: -0.0709
[8]
  composite z-score: 0.0369
[9]
  composite z-score: 0.571
[10]
  composite z-score: 0.35

## COC(=O)[C@H](C)NC(=O)CCC1CC(OC(=O)NCCc2ccc(F)cc2)CC2(CCCC(COC(=O)NCC3CCCCC3)O2)O1 (stereo not given in full)
[1]
  composite z-score: 1.39
[2]
  z-score: -1.34
[3]
  composite z-score: 0.573
[4]
  composite z-score: 0.71
[5]
  composite z-score: -0.039
[6]
  composite z-score: -0.1
[7]
  composite z-score: 0.0469
[8]
  composite z-score: 0.144
[9]
  composite z-score: 0.774
[10]
  composite z-score: 0.382

## CC=CC1=C(CO)[C@H](O)[C@H]2O[C@H]2[C@@H]1O
[1]
  composite z-score: -0.342
[2]
  z-score: 0.382
[3]
  composite z-score: 1.06
[4]
  composite z-score: -0.849
[5]
  composite z-score: -1.1
[6]
  composite z-score: -0.0236
[7]
  composite z-score: -0.282
[8]
  composite z-score: -0.244
[9]
  composite z-score: -0.193
[10]
  composite z-score: 0.495

## C[C@H]1CC[C@H]2C(=O)O[C@H](CO)CN2[C@@H]1c1ccc(Br)cc1
[1]
  composite z-score: 0.33
[2]
  z-score: -0.0002
[3]
  composite z-score: 0.217
[4]
  composite z-score: -0.25
[5]
  composite z-score: -0.445
[6]
  composite z-score: -0.213
[7]
  composite z-score: -0.276
[8]
  composite z-score: -0.234
[9]
  composite z-score: -0.138
[10]
  composite z-score: 0.126

## CC(=O)OC[C@H]1O[C@H](CC=NO[C@H](C)c2cn([C@@H]3COC[C@H]3O)nn2)C=C[C@@H]1OC(C)=O
[1]
  composite z-score: -0.535
[2]
  z-score: -0.774
[3]
  composite z-score: 0.0524
[4]
  composite z-score: -0.616
[5]
  composite z-score: -0.934
[6]
  composite z-score: -0.0685
[7]
  composite z-score: -0.206
[8]
  composite z-score: -0.17
[9]
  composite z-score: 0.637
[10]
  composite z-score: 0.799

## CON=C(C)CCN1CCCc2nc(C)c(C)cc21
[1]
  composite z-score: 0.365
[2]
  z-score: 0.115
[3]
  composite z-score: 0.685
[4]
  composite z-score: -0.209
[5]
  composite z-score: -1.02
[6]
  composite z-score: -0.0405
[7]
  composite z-score: 0.151
[8]
  composite z-score: 0.177
[9]
  composite z-score: 0.501
[10]
  composite z-score: 0.0599
